These results are taken from PubChem BioAssay (NCATS).

Values without a mark were called inactive. Records with an inconclusive call do not appear. Activity calls are given as the source filed them. Unless noted, calls come from the whole dose curve; as a rule, active = well fitted curve in the direction sought with a large enough effect; inconclusive = small, poorly fitted or top-dose-only effect, or another doubt; inactive = no such curve, though single readings can be large; an effect the other way counts as inactive or inconclusive.

The target in assay [1] is Lysosomal acid glucosylceramidase (Homo sapiens) (UniProt P04062). Description: Glucocerebrosidase-p2 (AID 348; in the data active = potency below about 10 µM; note: potency is the fitted concentration of half-maximal effect). The conditions noted are these: purified GBA, blue fluorogenic substrate, 40 min. In short, it runs like this:
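Normal human glucocerebrosidase (0.2 nM) with blue fluorogenic substrate (80 uM final) in citrate/phosphate pH 5.9 with 10mM sodium taurocholate, 0.01% tween-20; 40 min RT, NaOH/glycine stop; fluorescence Ex 365/Em 440; AC50 from a titration from 0.6 nM upwards.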

Assay [2] can be described thus: AP1 Signaling Pathway (AID 357; active = well fitted curve in either direction with a large enough effect, not every such curve was filed as active; note: % is set by controls: 0 for no effect and ±100 for the full control effect). The conditions noted are these: ME-180 AP-1-bla reporter, EGF-induced, beta-lactamase ratio, 5 h; at 7.69 µM (top of the series) unless noted. In short, it runs like this:
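AP-1-bla ME-180 cells with beta-lactamase reporter under AP-1 response element, stimulated with EC50 EGF; compounds titrated, 5 hours at 37 degrees Celsius. CCF4 read at 460/530 nm ratio; positive and negative modulators judged by AC50.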

In assay [3] the target is Cytochrome P450 1A2 (Homo sapiens) (UniProt P05177). The experiment in a line: p450-cyp1a2 (AID 410; calls by dose curve; note: potency is the fitted concentration of half-maximal effect). In short, it runs like this: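 20nM CYP1A2, 100uM Luciferin-ME (=Km), 100mM KPO4; cpd 10 min RT; +NADPH regen, 60 min RT; stop/detect 20 min; luminescence. Normalized to furafylline 57 uM = full inhibition.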
Assay [4] can be described thus: NFAT Signaling Pathway (AID 444; active = well fitted curve in either direction with a large enough effect, not every such curve was filed as active;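 note: carbachol stimulus at about its EC50 of 1 µM final; % is set by controls: 0 for no effect and ±100 for the full control effect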). The conditions noted are these: Jurkat NFAT-bla M1, carbachol, beta-lactamase ratio, 5 h; at 7.69 µM (top of the series) unless noted. The procedure, abridged: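 Jurkat cells carrying an NFAT-driven β-lactamase reporter and co-transfected muscarinic M1 receptor were treated with compound plus carbachol (1 uM final, an EC50 level) for 5 h at 37 °C. CCF4 loading followed for 1 h at RT; 460/530 nm ratio gave %activity.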

A short description of assay [5]: Stat Signaling Pathway (AID 446; active = well fitted curve in either direction with a large enough effect, not every such curve was filed as active;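 note: ME-180 cervical cancer cells given 40 pM IL-6 alongside compound; SIE-controlled beta-lactamase reporter measured as 460/530 nm FRET emission ratio; % is set by controls: 0 for no effect and ±100 for the full control effect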). The conditions noted are these: ME-180 SIE beta-lactamase reporter, IL-6 stimulated, 5 h; at 7.69 µM (top of the series) unless noted. The procedure, abridged: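 Emission at 460 and 530 nm (excitation 405 nm) reports SIE-controlled beta-lactamase in ME-180 cells. Cells received compound with 40 pM IL-6 for 5 hrs at 37 C; data scaled between 300 pM IL-6 and 125 nM JAK-inhibitor controls.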

The target in assay [6] is Glucocorticoid receptor (Homo sapiens) (UniProt P04150). The experiment in a line: GR-GFP Redistribution (AID 450;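 active = compounds whose dose series gives a full or clear partial fitted curve of increased nuclear translocation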; note: potency is the fitted concentration of half-maximal effect). The conditions noted are these: U2OS GR-GFP nuclear translocation, laser cytometry, 2 h.
Assay [7] has the same target. Description: GR-EFC Redistribution (AID 451; calls by dose curve; note: potency is the fitted concentration of half-maximal effect). The conditions noted are these: CHO-K1 GR-EFC translocation, beta-gal luminescence, 2 h. In short, it runs like this:
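CHO-K1 cells stably expressing nuclear-localized β-gal enzyme acceptor and GR fused C-terminally to the enzyme donor fragment; ligand-driven nuclear translocation restores β-gal by complementation. Compounds titrated up to 46 uM final, 2 h at 37 °C; luminescence read.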

The target of assay [8] is Mitogen-activated protein kinase 10 (Mus musculus) (UniProt Q61831). Description: JNK3 AlphaScreen Assay (AID 530; active = well fitted curve in either direction with a large enough effect, not every such curve was filed as active;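 note: kinase came from lysate of stimulated human HepG2 cells; signal reports phosphorylation of biotinylated GST-cJun 1-79 at Ser73 with 10 µM ATP; % is set by controls: 0 for no effect and ±100 for the full control effect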). The procedure, abridged: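 Biotinylated GST-cJun(1-79) served as substrate for JNK3 in HepG2 lysates stimulated with IL-1beta and TNF-alpha. ATP was 10 uM final, pH 7.6. Ser73 phosphorylation was quantified by AlphaScreen (680 nm excitation).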
For assay [9], the target named is Cytochrome P450 2C9 (Homo sapiens) (UniProt P11712). The experiment in a line: qHTS Assay for Inhibitors and Substrates of Cytochrome P450 2C9 (AID 883). Note: % is set by controls: 0 for no effect and ±100 for the full control effect; nearly all actives have a fitted effect of over 60% in size. In short, it runs like this:
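A luminogenic readout tracked human CYP2C9 (10nM) converting deoxyluciferin (100uM, at KM) in 25mM KPO4 during 60 min at 37C with regenerated NADPH. Values normalized to 57uM sulphaphenazole as complete inhibition.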

For assay [10], the target named is Cytochrome P450 3A4 (Homo sapiens) (UniProt P08684). Description: qHTS Assay for Inhibitors and Substrates of Cytochrome P450 3A4 (AID 884). Note: potency is the fitted concentration of half-maximal effect; nearly all actives have a fitted effect of over 50% in size. In short, it runs like this: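 Luminescent readout of luciferin produced by CYP3A4 (20 nM) dealkylation of Luciferin-PPXE, 25 uM (its KM). NADPH-driven reaction ran 60 min at RT after 10 min compound preincubation; data scaled to 57 uM ketoconazole as 100% inhibition.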

Assay [11] shares this target. Description: qHTS Assay for Activators of Cytochrome P450 3A4 (AID 885). Note: nearly all actives have a fitted effect of over 65% in size. The procedure, abridged: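 Activators are scored by enhanced luminescence from CYP3A4 conversion of luciferin-PPXE (25uM, equal to KM) to luciferin, after 60 min at RT with an NADPH-regenerating system.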
For assay [12], the target named is Cytochrome P450 2D6 (Homo sapiens) (UniProt P10635). The experiment in a line: qHTS Assay for Inhibitors and Substrates of Cytochrome P450 2D6 (AID 891). Note: potency is the fitted concentration of half-maximal effect; nearly all actives have a fitted effect of over 60% in size. The procedure, abridged: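 Luminescent read-out of luciferin formed by 5 nM human CYP2D6 demethylating 30 uM Luciferin-ME EGE (Km level) over 60 min at room temperature after NADPH regeneration addition. Data normalized to full inhibition by 1.43 uM quinidine.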

Assay [13] can be described thus: qHTS Assay for Identification of Small Molecule Agonists for Hypoxia Response Element Signaling Pathway (AID 914; active = well fitted activation curve with a large enough effect in the signal ratio, with a control signal flat, not every such curve was filed as active; the % refers to the signal ratio; note: % of control where 0% means no effect). The conditions noted are these: ME-180 (cervical carcinoma) HRE-bla reporter, beta-lactamase ratio, CoCl2, 17 h; activation: hits give high values. In short, it runs like this:
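Read-out: CCF4 FRET ratio of 460nm to 530nm emission (excitation 405nm) after 2.5 hours at room temperature, taken from HRE-bla ME-180 cells that had been exposed to compound and EC50 CoCl2 for 17 hours.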

Assay [14] deals with Dual specificity protein kinase CLK4 (Homo sapiens) (UniProt Q9HAZ1). Description: qHTS Assay for Inhibitors of CDC-like Kinase 4 (Kinase-Glo Assay) (AID 1770). Note: nearly all actives have a fitted effect of over 65% in size. Note: potency is the fitted concentration of half-maximal effect. In short, it runs like this: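 25 nM Clk4 with 100 uM RS repeat peptide and 1 uM ATP (final) in Tris pH7.5, 10 mM MgCl2, 4.5 h at room temperature. Remaining ATP measured by Kinase-Glo luciferase luminescence.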
Assay [15] shares this target. The experiment in a line: qHTS Assay for Inhibitors of CDC-like Kinase 4 (ADP-Glo Assay) (AID 1771). Note: nearly all actives have a fitted effect of over 70% in size. Note: potency is the fitted concentration of half-maximal effect. In short, it runs like this: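 25 nM Clk4, 100 uM RS peptide, 1 uM ATP (final); 2 mM MgCl2, 0.5 mM EGTA, 2.5 mM DTT, 0.01% Triton X-100; 1 hr RT. ADP-Glo readout: ATP depletion 45 min, conversion/luciferase 30 min, luminescence.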
The target of assay [16] is Ubiquitin carboxyl-terminal hydrolase 1 (Homo sapiens) (UniProt O94782). The experiment in a line: Inhibitors of USP1/UAF1: Pilot qHTS (AID 504865).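 Note: rhodamine fluorescence freed from ubiquitin-rhodamine substrate followed over time; top concentration of the series differs between compounds; % is set by controls: 0 for no effect and ±100 for the full control effect; nearly all actives have a fitted effect of over 35% in size.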 The procedure, abridged: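 USP1/UAF1 complex at 1 nM preincubated 15 min at room temperature with compound, then Ub-Rho substrate added at 150 nM final. Fluorescence (480/540 nm) read kinetically in 50 mM HEPES pH 7.8, 0.5 mM EDTA, 1 mM TCEP, 0.1 mg/ml BSA, 0.01% Tween-20.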

Assay [17] in a line: Primary qHTS for small molecule stabilizers of the endoplasmic reticulum resident proteome: Secreted ER Calcium Modulated Protein (SERCaMP) assay (AID 1508630). Note: % is set by controls: 0 for no effect and ±100 for the full control effect. In short, it runs like this:
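The SH-SY5Y reporter protocol was run at 3 concentrations up to 38.3 uM (primary) or 11 concentrations (follow-up): 16 h compound, 100 nM thapsigargin for 4 h, then extracellular luciferase luminescence.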

Assay [18] addresses Dual specificity protein kinase CLK4 (Homo sapiens) (UniProt Q9HAZ1). Description: qHTS Assay for Inhibitors of CDC-like Kinase 4 (ADP-FP Assay) (AID 1795). Note: nearly all actives have a fitted effect of over 60% in size. Note: potency is the fitted concentration of half-maximal effect. In short, it runs like this: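 Recombinant Clk4 (6.25 nM) phosphorylated 100 uM RS repeat peptide with 1 uM ATP in 25 mM Tris pH 7.5, 10 mM MgCl2, 0.5 mM EGTA, 2.5 mM DTT, 0.01% Triton X-100 for 1 h. ADP was detected by Transcreener ADP2 competitive fluorescence polarization after 30 min at room temperature.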

The target in assay [19] is 3',5'-cyclic-AMP phosphodiesterase 4B (Homo sapiens) (UniProt Q07343). Description: qHTS Assay for Inhibitors of PDE-IV (AID 607; active = well fitted activation curve with a large enough effect in the main read-out, with a control signal flat, not every such curve was filed as active; note: % of control where 0% means no effect). In short, it runs like this:
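The readout is membrane depolarisation from a cAMP-sensing CNG channel, detected with a potential dye at ex 535/em 590. Cells were HEK293-derived (endogenous PDE-IV) at 1000 cells/well, titrated up to 22.9 uM final.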

Chain of Glucocorticoid receptor (Homo sapiens) (P04150 whole entry, looked up): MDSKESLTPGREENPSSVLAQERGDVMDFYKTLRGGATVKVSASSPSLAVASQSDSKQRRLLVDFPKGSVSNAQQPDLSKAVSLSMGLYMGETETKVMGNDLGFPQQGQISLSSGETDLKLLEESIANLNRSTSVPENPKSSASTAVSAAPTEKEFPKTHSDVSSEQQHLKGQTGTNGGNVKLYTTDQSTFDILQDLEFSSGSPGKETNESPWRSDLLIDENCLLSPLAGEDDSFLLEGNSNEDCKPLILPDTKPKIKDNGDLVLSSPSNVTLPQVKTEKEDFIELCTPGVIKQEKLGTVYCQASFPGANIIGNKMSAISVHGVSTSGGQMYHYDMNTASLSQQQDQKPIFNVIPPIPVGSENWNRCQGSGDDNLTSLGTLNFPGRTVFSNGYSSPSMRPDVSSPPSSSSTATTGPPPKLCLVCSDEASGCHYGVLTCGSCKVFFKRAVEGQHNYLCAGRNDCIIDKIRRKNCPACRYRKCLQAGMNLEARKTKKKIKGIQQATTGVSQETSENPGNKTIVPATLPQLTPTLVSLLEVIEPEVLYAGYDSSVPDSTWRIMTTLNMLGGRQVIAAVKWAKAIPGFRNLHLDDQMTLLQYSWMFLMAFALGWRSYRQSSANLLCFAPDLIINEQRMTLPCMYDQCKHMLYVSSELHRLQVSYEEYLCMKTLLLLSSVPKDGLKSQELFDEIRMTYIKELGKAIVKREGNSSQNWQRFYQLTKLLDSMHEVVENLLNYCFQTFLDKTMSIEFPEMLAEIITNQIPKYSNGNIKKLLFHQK
Chain of Dual specificity protein kinase CLK4 (Homo sapiens) (Q9HAZ1 whole entry, looked up): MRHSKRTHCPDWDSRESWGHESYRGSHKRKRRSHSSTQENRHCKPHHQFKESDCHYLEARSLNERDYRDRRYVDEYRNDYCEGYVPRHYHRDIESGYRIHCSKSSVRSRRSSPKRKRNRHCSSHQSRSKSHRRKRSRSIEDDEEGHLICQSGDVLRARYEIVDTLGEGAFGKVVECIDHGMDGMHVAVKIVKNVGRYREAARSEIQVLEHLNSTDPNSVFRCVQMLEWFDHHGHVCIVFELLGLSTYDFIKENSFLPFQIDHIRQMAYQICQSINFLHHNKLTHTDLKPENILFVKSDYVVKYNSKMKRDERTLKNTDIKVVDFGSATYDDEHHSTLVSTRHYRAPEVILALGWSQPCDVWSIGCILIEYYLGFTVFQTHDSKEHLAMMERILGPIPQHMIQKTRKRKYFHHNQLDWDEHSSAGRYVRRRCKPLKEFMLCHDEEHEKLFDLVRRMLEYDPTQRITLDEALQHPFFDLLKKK
Chain of Cytochrome P450 3A4 (Homo sapiens) (P08684 whole entry, looked up): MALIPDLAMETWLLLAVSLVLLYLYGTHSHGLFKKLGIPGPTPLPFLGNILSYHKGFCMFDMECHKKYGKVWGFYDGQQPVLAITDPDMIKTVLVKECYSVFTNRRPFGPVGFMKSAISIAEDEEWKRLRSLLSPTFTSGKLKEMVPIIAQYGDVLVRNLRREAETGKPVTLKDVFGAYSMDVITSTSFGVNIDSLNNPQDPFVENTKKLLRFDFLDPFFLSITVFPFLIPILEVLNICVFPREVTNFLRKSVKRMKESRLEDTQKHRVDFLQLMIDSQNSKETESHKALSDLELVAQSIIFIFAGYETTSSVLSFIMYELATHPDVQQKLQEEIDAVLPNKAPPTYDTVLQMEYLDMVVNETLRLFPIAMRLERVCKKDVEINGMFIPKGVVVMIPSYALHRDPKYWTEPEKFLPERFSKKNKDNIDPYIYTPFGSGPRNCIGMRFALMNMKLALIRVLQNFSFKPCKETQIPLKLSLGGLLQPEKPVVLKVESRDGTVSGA
Chain of Cytochrome P450 1A2 (Homo sapiens) (P05177 whole entry, looked up): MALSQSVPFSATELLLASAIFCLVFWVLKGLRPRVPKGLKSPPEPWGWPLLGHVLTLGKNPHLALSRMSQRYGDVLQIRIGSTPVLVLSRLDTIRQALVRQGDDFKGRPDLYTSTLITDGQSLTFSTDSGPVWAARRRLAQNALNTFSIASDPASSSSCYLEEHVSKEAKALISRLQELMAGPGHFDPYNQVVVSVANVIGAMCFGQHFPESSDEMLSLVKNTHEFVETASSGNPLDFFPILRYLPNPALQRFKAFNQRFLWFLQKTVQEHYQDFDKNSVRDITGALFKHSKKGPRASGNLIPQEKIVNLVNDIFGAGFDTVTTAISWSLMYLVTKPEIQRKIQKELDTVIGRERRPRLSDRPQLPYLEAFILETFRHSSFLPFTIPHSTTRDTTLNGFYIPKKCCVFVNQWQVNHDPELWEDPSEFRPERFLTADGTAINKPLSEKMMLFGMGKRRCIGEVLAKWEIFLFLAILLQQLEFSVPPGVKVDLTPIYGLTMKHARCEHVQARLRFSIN
Chain of 3',5'-cyclic-AMP phosphodiesterase 4B (Homo sapiens) (Q07343 whole entry, looked up): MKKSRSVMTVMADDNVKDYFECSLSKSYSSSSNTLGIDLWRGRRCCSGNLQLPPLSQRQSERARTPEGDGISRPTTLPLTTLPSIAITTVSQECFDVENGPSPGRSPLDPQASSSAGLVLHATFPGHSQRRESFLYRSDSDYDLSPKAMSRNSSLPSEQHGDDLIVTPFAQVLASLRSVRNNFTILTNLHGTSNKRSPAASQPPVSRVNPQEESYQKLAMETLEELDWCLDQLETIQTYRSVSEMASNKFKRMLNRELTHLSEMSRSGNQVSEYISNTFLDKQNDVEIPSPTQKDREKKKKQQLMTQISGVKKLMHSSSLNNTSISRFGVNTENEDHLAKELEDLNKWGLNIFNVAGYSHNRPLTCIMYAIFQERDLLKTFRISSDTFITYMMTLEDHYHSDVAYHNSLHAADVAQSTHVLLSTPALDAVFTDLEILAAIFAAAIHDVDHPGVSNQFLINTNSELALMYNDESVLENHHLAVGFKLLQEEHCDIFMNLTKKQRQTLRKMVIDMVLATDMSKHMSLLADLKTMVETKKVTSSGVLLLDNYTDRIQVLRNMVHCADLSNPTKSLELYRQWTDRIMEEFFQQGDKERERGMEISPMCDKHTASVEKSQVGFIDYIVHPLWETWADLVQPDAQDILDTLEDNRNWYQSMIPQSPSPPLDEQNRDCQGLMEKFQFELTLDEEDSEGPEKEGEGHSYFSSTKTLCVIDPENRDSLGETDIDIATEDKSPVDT
Chain of Lysosomal acid glucosylceramidase (Homo sapiens) (P04062 whole entry, looked up): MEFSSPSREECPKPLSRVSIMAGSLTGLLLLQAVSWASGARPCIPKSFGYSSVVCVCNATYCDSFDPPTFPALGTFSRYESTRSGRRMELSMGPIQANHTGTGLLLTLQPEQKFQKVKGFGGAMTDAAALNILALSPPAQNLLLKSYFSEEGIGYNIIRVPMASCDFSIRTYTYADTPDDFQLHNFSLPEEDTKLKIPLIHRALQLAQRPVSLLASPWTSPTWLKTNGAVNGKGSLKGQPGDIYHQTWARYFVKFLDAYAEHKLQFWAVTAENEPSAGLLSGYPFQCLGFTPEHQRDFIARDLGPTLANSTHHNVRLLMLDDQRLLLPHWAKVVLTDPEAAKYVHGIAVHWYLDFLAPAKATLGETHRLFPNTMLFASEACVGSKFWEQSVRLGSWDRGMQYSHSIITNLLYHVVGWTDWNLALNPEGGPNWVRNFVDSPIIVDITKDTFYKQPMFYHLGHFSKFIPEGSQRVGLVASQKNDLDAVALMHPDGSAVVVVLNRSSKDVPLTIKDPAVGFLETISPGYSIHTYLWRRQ
Chain of Ubiquitin carboxyl-terminal hydrolase 1 (Homo sapiens) (O94782 whole entry, looked up): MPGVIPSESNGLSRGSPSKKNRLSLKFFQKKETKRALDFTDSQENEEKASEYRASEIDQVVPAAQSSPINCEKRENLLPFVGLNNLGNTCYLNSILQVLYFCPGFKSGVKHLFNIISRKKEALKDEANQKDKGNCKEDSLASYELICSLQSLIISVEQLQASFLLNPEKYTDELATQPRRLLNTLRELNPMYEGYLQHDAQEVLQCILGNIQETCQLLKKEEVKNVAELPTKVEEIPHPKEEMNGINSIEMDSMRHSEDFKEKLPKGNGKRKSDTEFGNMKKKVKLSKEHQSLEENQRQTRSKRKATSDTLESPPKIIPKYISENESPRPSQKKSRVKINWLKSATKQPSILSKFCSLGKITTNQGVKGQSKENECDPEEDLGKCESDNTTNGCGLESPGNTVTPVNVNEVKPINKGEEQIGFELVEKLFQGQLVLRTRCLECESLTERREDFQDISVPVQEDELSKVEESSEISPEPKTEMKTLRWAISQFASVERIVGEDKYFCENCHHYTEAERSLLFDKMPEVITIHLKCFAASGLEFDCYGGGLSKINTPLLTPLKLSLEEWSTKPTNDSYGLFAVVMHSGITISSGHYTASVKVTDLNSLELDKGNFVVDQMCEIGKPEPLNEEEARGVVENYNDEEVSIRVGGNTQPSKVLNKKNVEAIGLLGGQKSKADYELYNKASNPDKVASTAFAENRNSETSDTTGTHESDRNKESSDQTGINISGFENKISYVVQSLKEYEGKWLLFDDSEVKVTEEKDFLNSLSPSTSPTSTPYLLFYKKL
Chain of Cytochrome P450 2D6 (Homo sapiens) (P10635 whole entry, looked up): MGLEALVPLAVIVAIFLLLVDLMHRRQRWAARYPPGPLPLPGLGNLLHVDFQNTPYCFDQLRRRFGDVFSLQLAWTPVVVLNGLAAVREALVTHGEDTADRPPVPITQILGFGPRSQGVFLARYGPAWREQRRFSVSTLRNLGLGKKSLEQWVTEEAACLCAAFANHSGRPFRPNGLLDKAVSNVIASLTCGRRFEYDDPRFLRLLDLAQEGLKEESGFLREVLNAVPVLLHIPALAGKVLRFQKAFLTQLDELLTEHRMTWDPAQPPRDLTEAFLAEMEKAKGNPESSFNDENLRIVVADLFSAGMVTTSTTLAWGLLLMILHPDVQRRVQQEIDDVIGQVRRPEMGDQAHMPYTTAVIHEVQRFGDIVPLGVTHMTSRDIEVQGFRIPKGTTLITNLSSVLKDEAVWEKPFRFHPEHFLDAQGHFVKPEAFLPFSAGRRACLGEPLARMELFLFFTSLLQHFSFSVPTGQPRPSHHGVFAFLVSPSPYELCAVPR

As for `CC(=O)NCCNc1nc(-c2ccccc2C)nc2ccccc12`, the Potency is above 11.4 µM in assay [1]; 6.31 µM (active) in assay [3]; above 46 µM in assay [6]; above 46 µM in assay [7]; 5.01 µM (active) in [10]; 5.01 µM (active) in assay [12]. Besides, the Potency in assay [14] is 22.4 µM (active); in [15] it was 15.8 µM (active). Also, the results for the activity change, negative = inhibition in assay [2], in assay [4] and in [9] were 7.34%, -9.21% and 46.4% [at 2.29 µM], respectively. Further, in [5], the activity, negative = inhibition is 7.37%. The Potency result in assay [8], in assay [11] and in assay [16] was “inactive” each time. The activation in assay [13] was -1%. Moreover, the outcome in assay [17] was inactive.
Turning to `COc1ccc(CNc2ncnc3ccc(-c4ccc5c(c4)OCO5)cc23)c(OC)c1`, the activity change, negative = inhibition in [2] is -16.9%. Besides, in [5], the activity, negative = inhibition is -5.8%. Also, the Potency was above 46 µM in assay [6]; above 46 µM in [7]; 1.41 µM (active) in assay [14]; 1.41 µM (active) in assay [15]; 398 nM (active) in [18]. For the same molecule, the Potency entry in assay [8] and in assay [16] was “inactive” throughout. Besides, the outcome in assay [17] was inactive.
As for `COc1cccc(-c2cc(NCc3cccnc3)ncn2)c1`, the Potency in assay [1] is above 11.4 µM; in assay [3] it was 0.631 µM (active); in [6], above 46 µM; in assay [7], above 46 µM; in assay [10], 3.98 µM (active); in assay [14], 14.1 µM (active). The Potency in [15] is 14.1 µM (active). The activity change, negative = inhibition in assay [2] is 12.8%; in assay [4], 0.0139%. The activity, negative = inhibition in assay [5] was -7.08%. Moreover, the Potency entry in assay [8], in [19], in [11] and in assay [16] was “inactive” throughout. Moreover, in assay [17], the outcome was inactive.
Consider `CCNc1ncc2nc(CCc3ccccc3)c(=O)n(C[C@H]3CCCO3)c2n1`, for which the activity change, negative = inhibition is -23.9% in assay [2] and -3.48% in [4]. Moreover, the activity, negative = inhibition in assay [5] was -9.11%. The Potency is above 9.22 µM in [6] and above 46 µM in [7]. Besides, the Potency result in [8], in assay [14], in assay [15] and in assay [18] was “inactive” throughout. In addition, the outcome in assay [17] was inactive.
Take `CNc1ccnc(-c2cccc(NS(C)(=O)=O)c2)n1`: the activity change, negative = inhibition in assay [2] was 13.6%; in assay [4], 18.6%. Also, the activity, negative = inhibition in assay [5] was -1.8%. Besides, the Potency in assay [6] and in assay [7] was above 46 µM each time. Moreover, the Potency entry in [8], in assay [19], in [14], in [15], in [18] and in [16] was “inactive” each time. The outcome in [17] was inactive.
Turning to `COCCn1c(=O)cnc2cnc(Oc3cccc(Cl)c3)nc21`, the Potency was above 11.4 µM in assay [1], 3.16 µM (active) in assay [3], above 9.22 µM in assay [6] and above 46 µM in assay [7]. The activity change, negative = inhibition in [2] is 1.86%; in [4] it was 2.09%. The activity, negative = inhibition in assay [5] was -13.2%. Besides, the Potency result in [8], in [19], in assay [11], in assay [14], in [15] and in [16] was “inactive” throughout. Further, in [17], the result was inactive.
